According to PubChem BioAssay (NCATS):
Records with an inconclusive call do not appear. Calls of active or inactive are those of the source. Calls come from the whole dose curve; as a rule, active = well fitted curve in the direction sought with a large enough effect; inconclusive = small, poorly fitted or top-dose-only effect, or another doubt; inactive = no such curve, though single readings can be large; an effect the other way counts as inactive or inconclusive.

Tests used:
[1] = P-glycoprotein substrates identified in KB-8-5-11 adenocarcinoma cell line, qHTS therapeutic library screen (AID 1346987); note: nearly all actives have a fitted effect of over 65% in size
Method in brief: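 In this qHTS, P-gp-rich KB-8-5-11 cells received library compounds across a concentration range. Viability was quantified by luminescence after 72 h at 37 degree C.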

[2] = NS1 protein of Zika virus - qHTS assay to identify small molecule inhibitors in human HEK 293 cells (AID 1347053); note: series mostly up to about 46 µM; nearly all actives have a fitted effect of over 55% in size
Method in brief: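 TR-FRET signal from two anti-ZIKV NS1 antibodies quantified NS1 in HEK 293 cells 24 h after MR766 infection at MOI = 0.5; compounds were added 1 h before virus. Uninfected cells and infected cells defined the NS1 normalization range.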

[3] = qHTS of pediatric cancer cell lines to identify multiple opportunities for drug repurposing: Primary screen for TC32 cells (AID 1347089); note: nearly all actives have a fitted effect of over 60% in size
Method in brief: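 A viability screen of TC32 cells was run over 48 h, with primary MIPE doses spanning 0.78 nM–46 µM and NPC doses 0.59 nM–46 µM. ATP luminescence (CellTiter-Glo) served as the read-out.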

[4] = qHTS of pediatric cancer cell lines to identify multiple opportunities for drug repurposing: Primary screen for DAOY cells (AID 1347090); note: series mostly up to about 46 µM; nearly all actives have a fitted effect of over 55% in size
Method in brief: (§1)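 Cell viability, CellTiter-Glo luminescence; 500-1,000 cells/well, 8- or 11-point titration, 48 h compound exposure at 37 degrees C, 5% CO2. Controls: DMSO neutral, bortezomib 2.3 µM final as positive.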

[5] = qHTS of pediatric cancer cell lines to identify multiple opportunities for drug repurposing: Primary screen for SJ-GBM2 cells (AID 1347091)
Method in brief: as §1

[6] = qHTS of pediatric cancer cell lines to identify multiple opportunities for drug repurposing: Primary screen for A673 cells (AID 1347092); note: nearly all actives have a fitted effect of over 45% in size
Method in brief: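 Titration-based qHTS on A673 cells: MIPE compounds spanned 11 points (0.78 nM to 46 µM final), NPC compounds 8 points (0.59 nM to 46 µM final). Viability after 48 h was measured by ATP luminescence.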

Measured: Potency

OCc1c[nH]c2ccccc12
inactive: [1] | [2] | [3] | [4]

CCCCCC[C@@H](CCC)C(=O)O
not listed: [6]
inactive: all other assays above

N#C/C(=C1/SC[C@@H](c2ccc(Cl)cc2Cl)S1)n1ccnc1
inactive: [1] | [2]

CN1C(=O)c2ccccc2C1=O
inactive: all assays above

Cc1cc(C(C)(C)C)c(O)c(C(C)(C)C)c1
not listed: [6]
inactive: all other assays above

O=C(NO)c1ccccc1
inactive: [1] | [2] | [3] | [4]

Nc1c(NC/C=C\COc2cc(CN3CCCCC3)ccn2)c(=O)c1=O
not listed: [6]
inactive: all other assays above

CCOC(=O)c1ccc(OCCN2C[C@H](O)[C@@H](O)[C@H](O)[C@H]2CO)cc1
not listed: [6]
inactive: all other assays above

CCCCC/C=C\C/C=C\CCCCCCCC(=O)NC(C)c1ccccc1 (stereo not given)
not listed: [6]
inactive: all other assays above

O=C(O)[C@H](O)[C@@H](O)[C@H](O[C@@H]1O[C@H](CO)[C@H](O)[C@H](O)[C@H]1O)[C@H](O)CO
not listed: [6]
inactive: all other assays above

CO/N=C(/C(=O)N[C@@H]1C(=O)N2C(C(=O)OCOC(=O)C(C)(C)C)=C(C)CS[C@H]12)c1csc(N)n1
inactive: all assays above

CC(=O)OCC(=O)[C@@]1(O)CCC2C3CCC4=CC(=O)CC[C@]4(C)C3[C@@H](O)C[C@@]21C (stereo not given in full)
inactive: all assays above

CC(=O)OCC(=O)[C@@]1(O)[C@H](OC(C)=O)C[C@H]2[C@@H]3CCC4=CC(=O)C=C[C@]4(C)[C@@]3(F)[C@@H](O)C[C@@]21C
not listed: [6]
inactive: all other assays above

COc1cc(C=O)ccc1O
not listed: [6]
inactive: all other assays above

CCO[C@H](Cc1ccc(OCCc2ccc(OS(C)(=O)=O)cc2)cc1)C(=O)O
inactive: all assays above

CO/N=C(/C(=O)N[C@@H]1C(=O)N2C(C(=O)O)=C(Cn3nnc(C)n3)CS[C@H]12)c1csc(N)n1
inactive: all assays above

O=C(O)c1[nH]n(-c2ccc(S(=O)(=O)O)cc2)c(=O)c1N=Nc1ccc(S(=O)(=O)O)cc1
inactive: all assays above

CC(C)(C)c1nnc(NS(=O)(=O)c2ccccc2)s1
inactive: all assays above

CC(C)C(C)(C)C(C)(C)C(C)(C)S
inactive: all assays above

Oc1ccccc1
inactive: all assays above

Nc1c[n+](N2CCOCC2)no1
inactive: all assays above

O=C(O)CNC(=O)CNC(=O)CNC(=O)CSC(=O)c1ccccc1
inactive: all assays above

C[C@]12CCC(=O)C=C1CC[C@@H]1[C@@H]2[C@@H](O)C[C@@]2(C)[C@H]1CC[C@]2(O)C(=O)COC(=O)CCC(=O)O
inactive: all assays above

CN1CCC(=C2c3ccccc3CCc3cccnc32)CC1
inactive: all assays above

N[C@@H](Cc1cc(I)c(O)c(I)c1)C(=O)O
inactive: all assays above

CN(C)C(=O)CNC(=O)Cc1ccccc1
inactive: all assays above

CCCCCC1Nc2cc(C(F)(F)F)c(S(N)(=O)=O)cc2S(=O)(=O)N1 (stereo not given)
inactive: all assays above

COc1cc(C(=O)OC(COCCC(C)C)CN2CCOCC2)cc(OC)c1OC (stereo not given)
inactive: all assays above

CCOc1ccc(NS(=O)(=O)c2ccc(N)cc2)nn1
inactive: all assays above

CC(=O)[C@H]1CC[C@H]2[C@@H]3C=CC4=CC(=O)CC[C@@]4(C)[C@@H]3CC[C@]12C
inactive: all assays above

COc1ccccc1OCC1CNC(=O)O1 (stereo not given)
inactive: all assays above
